# Assay results taken from PubChem BioAssay (NCI).
# About 83,000 compounds went through this panel and 20% of them were active in at least one assay; those are over-represented in the sample as a whole.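 Plates (96-well) were seeded with cells, treated with compound at one concentration, and incubated for 48 hours before percent growth was determined.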 Unmarked numbers belong to inactive results. Active and inactive are the calls of the source. Rule for the calls: active = growth percent below 10; inactive = the rest.
# Assays:
# Experiment in all cases: NCI-60 one-dose screen, 48 h (100 = growth as untreated, 0 = no growth, -100 = all killed)
# Details in all cases: 10 µM unless noted
# DU-145 prostate = system: DU-145 prostate
# K-562 leukemia = system: K-562 leukemia
# MALME-3M melanoma = system: MALME-3M melanoma
# MDA-MB-231 breast = system: MDA-MB-231 breast
# RXF 393 renal = system: RXF 393 renal
# SF-268 CNS = system: SF-268 CNS
# SF-295 CNS = system: SF-295 CNS
# SF-539 CNS = system: SF-539 CNS
# UACC-257 melanoma = system: UACC-257 melanoma
# M14 melanoma = system: M14 melanoma
Compound,growth (DU-145 prostate),growth (K-562 leukemia),growth (MALME-3M melanoma),growth (MDA-MB-231 breast),growth (RXF 393 renal),growth (SF-268 CNS),growth (SF-295 CNS),growth (SF-539 CNS),growth (UACC-257 melanoma),growth (M14 melanoma)
CCN(CC)CCOc1ccc(C(=C(C)c2ccc(OC)cc2)c2ccc(OCCN(CC)CC)cc2)cc1,37.8%,-12.4% (active),-92.1% (active),-54.3% (active),-77.8% (active),6.51% (active),-64.1% (active),-88.2% (active),-67.2% (active),-70.4% (active)
CC1CCN(CC(=O)Nn2c(COc3ccccc3)nc3ccccc3c2=O)CC1,101%,32.2%,79.5%,78.4%,94.2%,99.4%,96.9%,88.6%,95.4%,78.9%
CC(C)Sc1nc(-c2ccccc2)c(C#N)c(N2CCOCC2)n1,83.1%,62.4%,36.5%,63.7%,45.7%,79%,51.1%,50.2%,97.5%,96.9%
CN1CCN(c2ccc(Nc3nc(NCCCNS(=O)(=O)c4cccc5ccccc45)c4sccc4n3)cc2)CC1,-6.73% (active),5.72% (active),-91.6% (active),-29% (active),-87.1% (active),-24.1% (active),-71.8% (active),-92.1% (active),-89% (active),-81.9% (active)
Cn1cc(-c2nnc(N)nc2-c2c[nH]c3ccc(Br)cc23)c2cc(Br)ccc21,109%,105%,108%,98.7%,93.1%,106%,100%,102%,108%,102%
COc1ccc(-c2c(C(N)=O)c(N)n(Cc3nc4ccccc4[nH]3)c(=O)c2C#N)c(OC)c1,112%,101%,93.2%,92.1%,117%,102%,104%,97.9%,112%,102%
N#C/C(=C\c1cccc2c1OCO2)C(=O)Nc1sc2c(c1C#N)CCCC2,111%,104%,105%,95.6%,123%,103%,97.2%,97%,110%,97.5%
O=C1Nc2ccc(F)cc2/C1=C\C(=O)c1ccc(NS(=O)(=O)c2ccccc2)cc1,92.1%,49.1%,79.7%,90.4%,72.3%,97.9%,96.4%,97.5%,95.9%,90.7%
Cc1ccc(C(=O)Nc2ccc(CNCCN3CCOCC3)c(C(F)(F)F)c2)cc1C#Cc1cnc2cccnn12,33.5%,5.07% (active),-44.6% (active),-18.5% (active),-54.2% (active),15.6%,-24.7% (active),-69.3% (active),-45.3% (active),-7.89% (active)
CN1CCN(Cc2ccc(NC(=O)c3cncc(C#Cc4cnc5ccc(OCC6COC6)nn45)c3)cc2C(F)(F)F)CC1,-83.1% (active),0.233% (active),-88.2% (active),-63% (active),-78.5% (active),-70.2% (active),-93.7% (active),-88.2% (active),-51.6% (active),-86.8% (active)
C=C(C)[C@@H]1CC[C@]2(C(=O)N3CCN(C)CC3)CC[C@]3(C)[C@H](CC[C@@H]4[C@@]5(C)CC[C@H](OP(=O)(OCC)OCC)C(C)(C)[C@@H]5CC[C@]43C)[C@@H]12,101%,29.6%,106%,83.6%,59.5%,87.3%,89.4%,84.8%,82.9%,102%
O=C(CSc1nnc(-c2ccc(Cl)cc2)n1-c1ccccc1)Nc1cccc(F)c1,58.1%,48%,52.7%,27%,25.6%,56.2%,9.38% (active),-1.04% (active),85.9%,62.9%
NCCNC(=O)c1cccc(COc2ccccc2NC(=O)c2cc(Cl)c(Cl)[nH]2)c1,92.6%,5.92% (active),100%,106%,93.5%,90.2%,105%,97.6%,98.9%,101%
Cn1c(SCC(=O)c2ccco2)nc2ccccc2c1=O,106%,92%,98.3%,93.8%,124%,102%,104%,96.6%,99.7%,97.2%
COc1cc2oc(-c3cccc(NC(=O)[C@@H](N)C(C)C)c3)cc(=O)c2c(OC)c1OC,105%,105%,110%,99.2%,107%,107%,96.7%,95.9%,108%,111%
CC(=O)Nc1nc(C)c(-c2csc(Nc3ccccc3)n2)s1,30%,24.8%,13%,33%,6.02% (active),46.7%,11.9%,15.9%,50.7%,35.3%
CCOC(=O)c1cnc2c(-c3ccc(Cl)c(Cl)c3)cnn2c1,104%,21.7%,75.7%,81.5%,79.7%,92.7%,82.9%,85.9%,81.9%,60%
CCc1nnc(NC(=O)c2cc(-c3ccc(Cl)cc3Cl)oc2C)s1,93.5%,86%,88.3%,91.5%,109%,89.3%,94.2%,92.4%,103%,93.3%
Clc1ccc2c(N/N=C/c3c[nH]c4ccccc34)ccnc2c1,-90.2% (active),-22.1% (active),-95.8% (active),-83.5% (active),-87.2% (active),-58.4% (active),-85.3% (active),-86.7% (active),-91.8% (active),-89.3% (active)
O=C(/C=C/c1cccc(F)c1)c1cccc(OCCCOc2cccc(C(=O)/C=C/c3cccc(F)c3)c2)c1,86.6%,21.7%,99.4%,81%,70.1%,92.1%,-19.8% (active),92.3%,107%,92%
